Holding throughout (test): MAPPIT interaction score (arbitrary units); higher = stronger binary interaction signal, active = hit call of the paper
One assay has as its target CG2772. Conditions: pair source set: RRS.
The next assay addresses CG2199. Conditions: MAPPIT configuration: N-N; pair source set: Curagen_low_conf.
The target of the next assay is Paics. As to conditions: MAPPIT configuration: N-N; pair source set: DPIM.
A further assay addresses CG30472. Conditions: pair source set: RRS.
In another assay the target is CG1971. As to conditions: MAPPIT configuration: N-N; pair source set: Curagen_high_conf.
The target in another assay is CG9986. Conditions: MAPPIT configuration: N-N; pair source set: Curagen_low_conf.
A further assay has as its target Mdr49. As to conditions: MAPPIT configuration: N-N; pair source set: Lit-BS-16.
In a further assay the target is PAN3. As to conditions: MAPPIT configuration: N-N; pair source set: Curagen_low_conf.
For a further assay, the target named is CG2017. As to conditions: MAPPIT configuration: N-N; pair source set: screen_1.
The target in the next assay is CG2852. Conditions: pair source set: Lit-BM-16.
A further assay concerns the target CG30349. Conditions: MAPPIT configuration: N-N; pair source set: Curagen_low_conf.
The next assay addresses CG2991. As to conditions: MAPPIT configuration: N-N; pair source set: RRS.
The next assay concerns the target CG2021. As to conditions: MAPPIT configuration: N-N; pair source set: DPIM.

A number with no mark means an inactive call.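 Rule for the calls: active = MAPPIT score above the 99th percentile of random reference set scores in the same batch; inactive = at or below it.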
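Note: HEK293T cells with Epo stimulation, STAT-responsive firefly luciferase reporter, fold induction versus unstimulated cells divided by the larger fold induction of two negative controls lacking either bait or prey.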

B1: okr (protein)
chain: MRRSLAPSQRGPLRPESRHSFTPPLLKKNKRSCQQELEREQELDRRRLGALRDASNTSELPLPIRFTANSEYELAIAKVLARKFKVPMDNYVPDYGGKRVLGVRRCISRRPLHDPMACNALVLFHPPAYTEHERMGMDPTKVLVHVVVDPLLSNILRPHQREGVRFMYECVEGKRGNFNGCIMADEMGLGKTLQCVTLVWTLLRQGPECKPTINKAIVVSPSSLVKNWEKEFTKWLHGRLLCLPMEGGTKENTIRALEQFSMTSARLGTPVLLISYETFRIYAEILCKYEVGMVICDEGHRLKNSDNLTYQALMGLKTKRRVLLSGTPIQNDLTEYYSLVNFVNPEMLGTAAVFKRNFESAILRGQNTDSTEQERQRAIEKTQELIGLVDQCIIRRTNQILTKYLPVKFEMVICAKLTAIQLELYTNFLKSDQVRRSLADCNEKASLTALADITTLKKICSHPDLIYEKLTAREKGFENSQNVLPSNYKPKDLNPELSGKFMLLDFMLAAIRAEGNDKVVLISNYTQTLDLFEQLARKRKYGFVRLDGTMSIKKRSKVVDRFNDPESDSFLFMLSSKAGGCGLNLIGANRLFMFDPDWNPANDEQAMARVWRDGQKKPCYIYRLVASGSIEEKILQRQTHKKSLSSTIIDNNESAEKHFTRDDLKDLFTFDANILSDTHDKLKCKRCVQNIQMKPPPEDTDCTSHLSQWYHCSNNRGLPDNILAQAWMDCKCVSFVFHHRSQAQEIVPSAEEEATDQPEEKPESRKRSSTPASDDSADEDFRGF
For B1, the MAPPIT interaction score with CG2772 (MAPPIT configuration: N-C) was -0.364; with CG2772 (MAPPIT configuration: N-N) it was -0.357.

B2: Hel25E (protein)
chain: MADNDDLLDYEDEEQTETTAVENQEAPKKDVKGTYVSIHSSGFRDFLLKPEILRAIVDCGFEHPSEVQHECIPQAVLGMDILCQAKSGMGKTAVFVLATLQQLEPSDNNTCHVLVMCHTRELAFQISKEYERFSKYMPTVKVAVFFGGMAIQKDEETLKSGTPHIVVGTPGRILALIRNKKLNLKLLKHFVLDECDKMLEQLDMRRDVQEIFRSTPHGKQVMMFSATLSKDIRPVCKKFMQDPMEVYVDDEAKLTLHGLQQHYVNLKENEKNKKLFELLDVLEFNQVVIFVKSVQRCVALSQLLTEQNFPAIGIHRGMTQEERLNRYQQFKDFQKRILVATNLFGRGMDIERVNIVFNYDMPEDSDTYLHRVARAGRFGTKGLAITFVSDENDAKILNEVQDRFDVNISELPEEIDLSTYIEGR
In the case of B2, the results for the MAPPIT interaction score with CG2199 and with Paics were -0.422 and 1.6, respectively.

B3: Or43b (protein)
chain: MFGHFKLVYPAPISEPIQSRDSNAYMMETLRNSGLNLKNDFGIGRKIWRVFSFTYNMVILPVSFPINYVIHLAEFPPELLLQSLQLCLNTWCFALKFFTLIVYTHRLELANKHFDELDKYCVKPAEKRKVRDMVATITRLYLTFVVVYVLYATSTLLDGLLHHRVPYNTYYPFINWRVDRTQMYIQSFLEYFTVGYAIYVATATDSYPVIYVAALRTHILLLKDRIIYLGDPSNEGSSDPSYMFKSLVDCIKAHRTMLNFCDAIQPIISGTIFAQFIICGSILGIIMINMVLFADQSTRFGIVIYVMAVLLQTFPLCFYCNAIVDDCKELAHALFHSAWWVQDKRYQRTVIQFLQKLQQPMTFTAMNIFNINLATNINVAKFAFTVYAIASGMNLDQKLSIKE
Consider B3, for which the MAPPIT interaction score was 0.0282 with CG30472 (MAPPIT configuration: N-C) and 0.0958 with CG30472 (MAPPIT configuration: N-N).

B4: CG2678 (protein)
chain: MMHSAKNVCRTCMDETGTLVDIFANVRDPVLDEPEMSLSHILARCTERPVKRGDLLPQFICVSCVLAVQNAFRFKWQSEQSYQHFFRVLNQSGAPENQVHLAACNGDKNQIINQKMQLKSDRQQDTQQMTKTQKPDDDLSQKQTLQAKLQEGNIDGPPESFTLHPRKRTCRTEEQADMIPKEATRSTKMICDADGYYNCPHCSKRFCSQTQLRTHITDLCNRCPYCPRTYMQKSNLKRHLRNHLSKPAHKCFHCSKAFMRKDHLKRHLRTHDSDGPLSCSQCSAVFIEHVQLEIHRREHKQRPGSSKSESTKDPDSDDSDQAQDLKPKWTKNTFNGTCSIPPMLKPKPICDICQKKFSSVYALKRHMLTHNRQHHLKKCTYCSEEFKTEKHLKRHERGHMGDLFRCEFCSLVFVDVNYLRKHKKRIHSNNVIAM
Turning to B4, the MAPPIT interaction score with CG1971 is -0.147; with CG9986, -0.191; with Mdr49, -0.0532; with PAN3, -0.0312.

B5: bin3 (protein)
chain: MEKRLSDSPGDCRVTRSTMTPTLRLDQTSRQEPLPQQPDNGPAAAPGKSKSPTPLPGKSQAAQHHQFRAPQQQQGPKNRNKAWSKRQHKAGGKHNPSACVGASSGQAQSTGSSVIAATLLPTAASAHKADLENIQNIHNKNLTAGGGVNHHGNAGTAHHGGGGGAGAHHAAAGGHHHHHNTRLAQNAAAGGASGGGTIQMHKKMLRGHHHHVLCAGNNANHTCCLVTGCNGSSIGGVGVAGSGGATASAGGGGASCKEAQSCKDTSSLSGNSSIAGSAGAGNAVHYCCGRSKFFLPEKRLRKEVIVPPTKFLLGGNISDPLNLNSLQNENTSNASSTNNTPATTPRQSPITTPPKVEVIIPPNIHDPLHLLDPVDSMEYEKQLTSPMKRAGPGGGMLHHRQHHYRTRKNRKRRRFDSNNTSHAGDEGGVGSELTDEPPLPAATSSLAASPVAAPLNVGGSLLLSESAAPAPGETAEMGQQQEQAHVHSPQSASTTTTAAEMPTPTPTSAAAATATAEHKEQSAPAPTATSSPQRQQQHVAAAAEELPTPETSAAAETPAEEMLLSCSATSASLVASTLAERRASRDLRLDLSSTCYGVGGTGLSFGGSISSSVGSSFGGGGRKRKISESSTSQKSKKFHRHDAMDKIVSPVVPQPGAWKRPPRILQPSGARKPSTRRSTSVSESELLSPVEEQPPKQLPLIGVEIPRDDTPDLPDHGLGSPLSTTSGATSHTAGEQDSLAGVDISMGDTLGSGVVGKAPLTSSLMLEPAKIPPIKMLPKFRADGLKYRYGNFDRYVDFRQMNEFRDVRLQVFQRHVELFENKDILDIGCNVGHMTITVARHLAPKTIVGIDIDRELVARARRNLSIFVRIPKEEKLLEVKAEPTVDAKANIAVKDETSGAAHKKTRRGKRRRKVHQGIHHHHHHHHDLEQLQQQQKLNSLLVKPHEFFPISFPLTYGRIPRILSSSKSPNMLGNKNQFPANVFFRHTNYVLKDESLMASDTQQYDLILCLSVTKWIHLNFGDNGLKMAFKRMFNQLRPGGKLILEAQNWASYKKKKNLTPEIYNNYKQIEFFPNKFHEYLLSSEVGFSHSYTLGVPRHMNKGFCRPIQLYAKGDYTPNHVRWSDAYYPQTPYEAYRGIYATLPVHRMGGGGSSAGGSNSGHAQMLHLSSSSRSQNYDTPHYAGSASGSASCRQTPMYQPTYNPLETDSYQPSYDMEYLNHMYVFASPLYQTVWSPPASLRKSSSHTPVFGSVRDAELDGDGSGGGGSGGGSYHRHVYPPNDDTCSPNANACNAFNSIRDADTDDSNQLPGGSRRHVYATNCGESSSSPQVNHHDAVGEFVDGLMDDEQKSSTGGGTGGAAYCDLSDA
Regarding B5, in the assay with CG2017, the MAPPIT interaction score was 0.262.

B6: Pdi (protein)
chain: MKFLICALFLAASYVAASAEAEVKVEEGVLVATVDNFKQLIADNEFVLVEFYAPWCGHCKALAPEYAKAAQQLAEKESPIKLAKVDATVEGELAEQYAVRGYPTLKFFRSGSPVEYSGGRQAADIIAWVTKKTGPPAKDLTSVADAEQFLKDNEIAIIGFFKDLESEEAKTFTKVANALDSFVFGVSSNADVIAKYEAKDNGVVLFKPFDDKKSVFEGELNEENLKKFAQVQSLPLIVDFNHESASKIFGGSIKSHLLFFVSREGGHIEKYVDPLKEIAKKYRDDILFVTISSDEEDHTRIFEFFGMNKEEVPTIRLIKLEEDMAKYKPESDDLSAETIEAFLKKFLDGKLKQHLLSQELPEDWDKNPVKVLVSSNFESVALDKSKSVLVEFYAPWCGHCKQLAPIYDQLAEKYKDNEDIVIAKMDSTANELESIKISSFPTIKYFRKEDNKVIDFNLDRTLDDFVKFLDANGEVADSEPVEETEEEEEAPKKDEL
On to B6, for which the MAPPIT interaction score in the assay with CG2852 (MAPPIT configuration: N-C) was -0.281; with CG2852 (MAPPIT configuration: N-N) it was 1.74.

B7: kdn (protein)
chain: MSLYRISARKLSEAQKLPNVGAYVRMIAADGKSLRDVLAAKVPQEQERVKNFRKQHGATKMGETTIDMMYGGMRGIKALVTETSVLDADEGIRFRGLSIPECQKVLPAADGGTEPLPEGLFWLLLTGEVPTKSQVQQLSREWAERAALPQHVVTMLNNMPTTLHPMSQFAAAVTALNHDSKFAKAYSDGVHKSKYWEYVYEDSMDLIAKLPVVAATIYCNTYRGGKGSRSIDSSLDWSANFVKMLGYDNAPFTELMRLYLTIHSDHEGGNVSAHTVHLVGSALSDPYLSFAAGLNGLAGPLHGLANQEVLVWLRKLQKEAGNNPSEEQLKEYIWKTLKSGQVVPGYGHAVLRKTDPRYTCQREFALKHLPEDETFQLVSKIYKVVPPILTETGKVKNPWPNVDAHSGVLLQYYGMKEMNYYTVLFGVSRALGVLASLVWDRALGLPIERPKSFSTDLLVKMVQK
As to B7, the MAPPIT interaction score in the assay with CG30349 is 0.214.

B8: wda (protein)
chain: MSLPSASNHAHAASPVYSNSNNNKSSASSKKTSSKNDLLRCAVGLLLKQKNYVSNERFRRSDFLLLQNKQQFAVNKMLDTDLHGGNSFTFSNVQVITNNQHTVDQQFGRFSQFVEAQAEPLRLEMKRFYGPMLCHFYLDLLKAREPRGAVELLRKYAHLVAPVDMYDAPPPTKINGCSTTANESTFNIRFAKEAQDTGDTELDYFMRLVQTLSGYTRLEAAESDDTVAHFRSSKYELHTTAVVVNRICAYLQRRGHVLIMNLLYTWLHVHIVENEQRAFSEDHLLGLTDDLEGEDGEDDVVSKPAVTLNTRGDIRPSKSLTEKSNRKRPAEEPNIMLETDIKQEVETDESAELSKLQLNIDACLDTLKSATEQILKSQVELPRFLRISERSRGLTSAHLDPSECHMLAGFDNSAVQLWQLNQSYCRGKSFYRRYPQKRCPWELNNCANQEEETDEDSSDEDVKCSEEERRERNRARHCKYADNSYNEYGGFQLRGHTKGVTDVRFSAHYPLMYSVSKDATMRCWRAHNLHCAAIYRSHNYPIWCLDESPVGQYVVTGSKDLSARLWSLEKEHALIIYAGHTQDVECVAFHPNGNYIATGSADHSVRLWCATSGKLMRVFADCRQAVTQLAFSPDGKMLAAAGEETKVRIFDLAAGAQLAELKDHSASISSLSWSTHNRHLATACSDGTLRLWDIKKLSPMSDNSSAGSSSSATTNRVLTVNSSCQRLVDVFYGTSKTLYCIGT
For the molecule B8, the MAPPIT interaction score with CG2991 was -0.317.

B9: MP1 (protein)
chain: MEPHFFFTVLWMLLMGTSSTYAQEIFGYCRTPDENSGTCINLRECGYLFELLQSEEVTEQDRRFLQASQCGYRNGQVLEKHFCFTNVQICCANSRMRNQQPQWGNHPQPTQTTKPTKRSGTKLLPMAPNCGENFGDRVVGGNETTKREFPWMALIEYTKPGNVKGHHCGGSLINHRYVLTAAHCVSAIPSDWELTGVRLGEWDASTNPDCTVGKNGRRDCNEPYVDYPVEERIPHPQYPGNSRDQLNDIALLRLRDEVQYSDFILPVCLPTLASQHNNIFLGRKVVVAGWGRTETNFTSNIKLKAELDTVPTSECNQRYATQRRTVTTKQMCAGGVEGVDSCRGDSGGPLLLEDYSNGNSNYYIAGVVSYGPTPCGLKGWPGVYTRVEAYLNWIENNVRA
In the case of B9, the MAPPIT interaction score in the assay with CG2021 is -0.105.

Values taken from the supplement of paper PMC10105736.
